The target in test [1] is Ubiquitin carboxyl-terminal hydrolase 1 (Homo sapiens) (UniProt O94782). As to the kind of experiment: Inhibitors of USP1/UAF1: Pilot qHTS (AID 504865). Also: nearly all actives have a fitted effect of over 35% in size. Also: potency is read from the fitted curve at half-maximal effect. In short, it runs like this: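 USP1/UAF1 complex (1nM) preincubated with compound 15 min at room temperature, then Ub-Rho substrate (150nM final) added. Fluorescence read kinetically at 480/540 nm, 6 reads every 60 seconds. Buffer: 50mM HEPES pH 7.8, 0.5mM EDTA, 0.1 mg/ml BSA, 1mM TCEP, 0.01% Tween-20.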

Test [2] addresses Thyrotropin-releasing hormone receptor (Homo sapiens) (UniProt P34981). Put plainly: qHTS for Small Molecule Agonists and Allosteric Enhancers of Human TRH Receptor: Validation Screen for Agonists (AID 493127;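 active = calcium activation more than 3 SD above the typical response in the agonist read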;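 also: intracellular calcium rise by fluo-8 fluorescence before TRH EC20 addition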). The settings on record: TRH receptor agonist cell assay; at 2 µM; stronger effect = higher value. In outline:
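Compounds are added by online pintool to dye-loaded TRHR cells while fluorescence is recorded every second. A rise in calcium signal during the agonist read marks activation; a later 10 nM TRH addition (EC20) serves the separate enhancer mode.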
For orientation: qHTS replaces the single test concentration by a dilution series.

Test [3] addresses Galactokinase (Homo sapiens) (UniProt P51570). Put plainly: qHTS Validation Assay for Inhibitors of Human Galactokinase (GALK) (AID 493189). In short, it runs like this: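 GALK (5 nM) with 35 uM ATP and 100 uM galactose in HEPES pH8.0, MgCl2, NaCl, DTT, BSA; 1 h at room temperature. Residual ATP read by Kinase-Glo Plus luminescence after 10 min.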
The nature of test [4]: Validation screen for small molecules that induce DNA re-replication in SW480 colon adenocarcinoma cells (AID 504364). In short, it runs like this:
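Image-based qHTS: compounds were incubated with SW480 cells for 48 hr, nuclei stained with Hoechst, and per-nucleus fluorescence intensity scanned to flag cells with excess DNA content.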

A short description of test [5]: Validation screen for small molecules that induce genotoxicity in human embryonic kidney (HEK293T) cells expressing luciferase-tagged ELG1 (AID 493106). In outline:
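Cells were dispensed at 2,000 per well, then 23 nL compound or DMSO was pinned in. After 16 hr at 37 °C and 5% CO2, ONE-Glo reagent was added. Luciferase activity was measured following 30 min at room temperature.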

Test [6] has as its target ATPase family AAA domain-containing protein 5 (Homo sapiens) (UniProt Q96QE3). Put plainly: Validation screen for small molecules that inhibit ELG1-dependent DNA repair in human embryonic kidney (HEK293T) cells expressing luciferase-tagged ELG1 (AID 493107).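 Also: cells co-treated with the DNA-damaging agent 5-fluorouridine alongside compound; series mostly up to about 46 µM; inhibitors lower the ELG1-luciferase luminescence signal; nearly all actives have a fitted effect of over 70% in size.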 In short, it runs like this: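 Cells are dispensed in 1536-well format, then 5-fluorouridine and compound are pinned in. After a 16 hr incubation at 37 °C and 5% CO2, ONE-Glo is added and luciferase measured on a CCD imager.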

Test [7] in a line: Nrf2 qHTS screen for inhibitors: Validation (AID 493153; active = well fitted inhibition curve with a large enough effect in the main read-out, with a control signal flat, not every such curve was filed as active; also: potency is read from the fitted curve at half-maximal effect). The settings on record: Potency: luciferase luminescence; viability change: measured here: cytotoxicity max response. In short, it runs like this:
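A549 ARE_Fluc, 5% FBS OPTI-MEM; cpd titration, 18-24 h, 37°C/5% CO2. Read 1: CellTiter-Fluor (Ex 405/Em 525), cytotox. Read 2: luciferase lum, Nrf2 activity.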

A short description of test [8]: qHTS for Inhibitors of Cell Surface uPA Generation: Validation Assay (AID 493164).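 Also: RAW 264.7 macrophage cells exposed to compound for 18 h.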 In outline:
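ATP-Lite luminescence read-out: ATP remains high when uPA activity-dependent LF translocation into the cytoplasm is blocked. RAW 264.7 cells, 18 h compound exposure at 37 C; 7-point titration, 2.45 nM to 38.3 uM final.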

The target of test [9] is Peptidyl-prolyl cis-trans isomerase NIMA-interacting 1 (Homo sapiens) (UniProt Q13526). As to the kind of experiment: qHTS Validation Assay to Find Inhibitors of Pin1 (AID 504536; active = well fitted inhibition curve with a large enough effect in the polarisation, with a control signal flat, not every such curve was filed as active; the % refers to the polarisation). In outline: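 Fluorescence polarization competition: compounds (titration) displace HiFluor-488-labeled Pin1-1b peptide from Pin1 (0.3 uM final) in pH 7.5 HEPES buffer with DTT, 10 min at room temperature; %Activity normalized to no-enzyme wells, curves fitted.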

Test [10] addresses Phosphoglycerate kinase, glycosomal (Trypanosoma brucei brucei) (UniProt P07378). Put plainly: qHTS Validation Assay to Find Inhibitors of Phosphoglycerate Kinase (AID 504547). In short, it runs like this: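 Luminescence end-point (Kinase-Glo Plus, 10 min) after a 60 min room-temperature coupled reaction. GAPDH at 100nM final supplies 1,3-BPG to PGK. Buffer: 100mM TEA pH 7.6, 5mM MgCl2, 0.01% Tween-20. Wells lacking PGK served as controls.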

For test [11], the target named is phosphoglycerate mutase (Leishmania major) (UniProt Q4Q090). Put plainly: qHTS Validation Assay to Find Inhibitors of Phosphoglycerate Mutase (AID 504548).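 Also: end-point luminescence from Kinase-GloPlus after the PGAM reaction; series mostly up to about 58 µM.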 In outline:
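L. major PGAM (1.25nM final) was added to substrate buffer and pinned compound, incubated 45 minutes at room temperature, then Kinase-GloPlus added; luminescence read after 10 minutes. Buffer: 100 mM TEA pH 7.6, 5 mM MgCl2, 0.01% Tween-20.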

Test [12] is described as follows: qHTS for Inhibitors of ATXN expression: Validation of Cytotoxic Assay (AID 588349). In outline: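 Titrated compounds are added to cultured HEK293 cells, which are then held at 37 degrees C for 72 hr; loss of intracellular ATP, measured with CellTiter Glo, indicates toxicity.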
Test [13] in a line: qHTS for Inhibitors of ATXN expression: Validation (AID 588378). Also: series mostly up to about 57 µM; nearly all actives have a fitted effect of over 75% in size. In outline: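 Luminescence from an ATXN2-FFLuc reporter in HEK293 cells served as read-out after 24 h compound treatment at 37 degrees C; CellTiter-Fluor fluorescence was recorded first to assess viability.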

Results filed as inconclusive are left out. A call without a number means that no potency is given here. Activity calls are given as the source filed them. Unless noted, calls follow the shape of the dose curve; as a rule, active = well fitted curve in the direction sought with a large enough effect; inconclusive = small, poorly fitted or top-dose-only effect, or another doubt; inactive = no such curve, though single readings can be large; an effect the other way counts as inactive or inconclusive.

phosphoglycerate mutase (Leishmania major), sequence (Q4Q090 1-553): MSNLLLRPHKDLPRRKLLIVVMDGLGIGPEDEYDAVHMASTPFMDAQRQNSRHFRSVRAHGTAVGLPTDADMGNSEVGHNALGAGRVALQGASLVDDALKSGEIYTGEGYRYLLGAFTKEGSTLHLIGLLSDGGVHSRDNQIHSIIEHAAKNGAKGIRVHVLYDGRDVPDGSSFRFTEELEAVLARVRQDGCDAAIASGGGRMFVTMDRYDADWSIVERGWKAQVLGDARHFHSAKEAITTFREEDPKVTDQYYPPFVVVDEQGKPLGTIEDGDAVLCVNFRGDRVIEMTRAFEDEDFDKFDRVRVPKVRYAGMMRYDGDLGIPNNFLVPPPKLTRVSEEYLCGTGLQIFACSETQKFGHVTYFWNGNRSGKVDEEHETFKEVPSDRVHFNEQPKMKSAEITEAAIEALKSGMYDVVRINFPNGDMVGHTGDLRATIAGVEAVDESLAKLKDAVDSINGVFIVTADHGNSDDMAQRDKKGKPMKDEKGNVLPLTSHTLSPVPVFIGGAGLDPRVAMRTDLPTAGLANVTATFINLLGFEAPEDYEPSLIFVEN
Ubiquitin carboxyl-terminal hydrolase 1 (Homo sapiens), sequence (O94782 whole entry, looked up): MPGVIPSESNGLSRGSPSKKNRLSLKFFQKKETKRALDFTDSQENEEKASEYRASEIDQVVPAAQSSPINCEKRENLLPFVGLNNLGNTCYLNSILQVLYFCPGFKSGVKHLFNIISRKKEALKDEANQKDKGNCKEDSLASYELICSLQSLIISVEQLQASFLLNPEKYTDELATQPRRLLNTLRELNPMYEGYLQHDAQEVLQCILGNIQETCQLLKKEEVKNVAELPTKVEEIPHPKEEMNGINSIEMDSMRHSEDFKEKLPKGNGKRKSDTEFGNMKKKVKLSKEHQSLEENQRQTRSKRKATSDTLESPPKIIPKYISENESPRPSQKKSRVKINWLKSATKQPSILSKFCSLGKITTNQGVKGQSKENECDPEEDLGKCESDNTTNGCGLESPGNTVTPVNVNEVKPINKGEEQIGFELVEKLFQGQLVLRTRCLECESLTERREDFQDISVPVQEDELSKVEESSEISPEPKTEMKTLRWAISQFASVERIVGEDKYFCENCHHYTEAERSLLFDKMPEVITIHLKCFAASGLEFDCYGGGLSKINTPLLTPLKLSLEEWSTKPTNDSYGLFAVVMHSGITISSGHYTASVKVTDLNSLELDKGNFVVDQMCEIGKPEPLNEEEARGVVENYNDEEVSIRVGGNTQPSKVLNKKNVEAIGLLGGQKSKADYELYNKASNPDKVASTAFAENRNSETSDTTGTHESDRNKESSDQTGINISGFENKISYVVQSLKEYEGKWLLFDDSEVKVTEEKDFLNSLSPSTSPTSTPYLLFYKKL
Phosphoglycerate kinase, glycosomal (Trypanosoma brucei brucei), sequence (P07378 whole entry, looked up): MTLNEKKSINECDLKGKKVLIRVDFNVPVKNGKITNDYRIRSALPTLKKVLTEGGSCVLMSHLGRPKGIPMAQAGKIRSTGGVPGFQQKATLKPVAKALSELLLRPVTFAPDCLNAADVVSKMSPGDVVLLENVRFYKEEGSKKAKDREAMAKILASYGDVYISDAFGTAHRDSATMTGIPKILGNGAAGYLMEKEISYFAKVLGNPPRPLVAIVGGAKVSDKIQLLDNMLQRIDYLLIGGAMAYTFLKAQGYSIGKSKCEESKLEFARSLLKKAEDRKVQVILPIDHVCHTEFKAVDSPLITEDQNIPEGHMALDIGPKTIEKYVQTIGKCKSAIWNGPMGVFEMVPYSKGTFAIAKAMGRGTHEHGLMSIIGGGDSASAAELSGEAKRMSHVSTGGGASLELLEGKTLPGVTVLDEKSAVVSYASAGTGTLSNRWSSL
Peptidyl-prolyl cis-trans isomerase NIMA-interacting 1 (Homo sapiens), sequence (Q13526 whole entry, looked up): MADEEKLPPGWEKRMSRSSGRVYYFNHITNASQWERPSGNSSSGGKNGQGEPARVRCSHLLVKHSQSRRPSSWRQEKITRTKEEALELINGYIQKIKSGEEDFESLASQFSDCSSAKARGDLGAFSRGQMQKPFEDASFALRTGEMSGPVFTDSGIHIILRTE
ATPase family AAA domain-containing protein 5 (Homo sapiens), sequence (Q96QE3 whole entry, looked up, the tested form may be a part): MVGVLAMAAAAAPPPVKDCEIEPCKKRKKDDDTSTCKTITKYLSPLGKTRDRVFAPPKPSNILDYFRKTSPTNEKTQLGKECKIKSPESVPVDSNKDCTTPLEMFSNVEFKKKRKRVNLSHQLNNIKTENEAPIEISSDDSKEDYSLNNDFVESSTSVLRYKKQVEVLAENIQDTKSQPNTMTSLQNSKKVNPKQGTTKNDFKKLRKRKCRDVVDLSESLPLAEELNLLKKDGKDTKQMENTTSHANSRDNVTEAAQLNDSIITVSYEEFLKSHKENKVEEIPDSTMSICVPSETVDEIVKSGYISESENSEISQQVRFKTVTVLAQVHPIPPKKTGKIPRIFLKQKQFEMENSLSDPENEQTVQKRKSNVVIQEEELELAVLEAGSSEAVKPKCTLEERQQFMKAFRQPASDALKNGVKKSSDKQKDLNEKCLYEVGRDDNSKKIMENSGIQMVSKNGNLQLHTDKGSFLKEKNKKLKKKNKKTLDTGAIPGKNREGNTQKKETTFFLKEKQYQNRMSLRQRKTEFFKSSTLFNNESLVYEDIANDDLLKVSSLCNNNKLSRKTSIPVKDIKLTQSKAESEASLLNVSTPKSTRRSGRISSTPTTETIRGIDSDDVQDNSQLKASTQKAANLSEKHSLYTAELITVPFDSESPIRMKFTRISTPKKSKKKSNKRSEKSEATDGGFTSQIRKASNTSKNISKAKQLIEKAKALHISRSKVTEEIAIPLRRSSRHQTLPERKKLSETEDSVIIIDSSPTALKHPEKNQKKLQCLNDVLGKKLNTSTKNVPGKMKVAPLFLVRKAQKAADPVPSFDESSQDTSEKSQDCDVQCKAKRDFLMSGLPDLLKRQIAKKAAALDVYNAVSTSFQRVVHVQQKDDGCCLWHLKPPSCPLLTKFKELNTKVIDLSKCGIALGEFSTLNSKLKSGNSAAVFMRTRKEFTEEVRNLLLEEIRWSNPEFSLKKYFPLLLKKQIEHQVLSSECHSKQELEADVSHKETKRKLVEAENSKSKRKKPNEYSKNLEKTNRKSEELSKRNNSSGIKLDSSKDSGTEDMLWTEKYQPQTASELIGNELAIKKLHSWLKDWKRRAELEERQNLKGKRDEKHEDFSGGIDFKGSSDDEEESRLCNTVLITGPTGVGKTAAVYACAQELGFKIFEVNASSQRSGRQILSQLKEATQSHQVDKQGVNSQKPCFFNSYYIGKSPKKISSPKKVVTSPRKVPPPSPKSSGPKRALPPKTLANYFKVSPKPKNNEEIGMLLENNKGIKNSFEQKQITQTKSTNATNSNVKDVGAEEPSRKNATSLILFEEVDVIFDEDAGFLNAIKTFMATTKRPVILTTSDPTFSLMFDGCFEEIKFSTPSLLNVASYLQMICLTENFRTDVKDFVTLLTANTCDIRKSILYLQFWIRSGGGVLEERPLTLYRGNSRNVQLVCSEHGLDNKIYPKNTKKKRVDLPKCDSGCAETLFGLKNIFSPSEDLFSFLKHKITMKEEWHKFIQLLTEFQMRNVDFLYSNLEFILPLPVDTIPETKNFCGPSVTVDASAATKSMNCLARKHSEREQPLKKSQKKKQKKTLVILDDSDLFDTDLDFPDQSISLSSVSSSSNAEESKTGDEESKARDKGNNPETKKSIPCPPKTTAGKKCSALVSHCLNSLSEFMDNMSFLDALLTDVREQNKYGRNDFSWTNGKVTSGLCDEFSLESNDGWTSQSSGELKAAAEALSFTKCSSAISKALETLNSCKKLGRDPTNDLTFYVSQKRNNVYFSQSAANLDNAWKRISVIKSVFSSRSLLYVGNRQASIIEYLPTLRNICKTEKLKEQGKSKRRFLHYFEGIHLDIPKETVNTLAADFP
Galactokinase (Homo sapiens), sequence (P51570 whole entry, looked up): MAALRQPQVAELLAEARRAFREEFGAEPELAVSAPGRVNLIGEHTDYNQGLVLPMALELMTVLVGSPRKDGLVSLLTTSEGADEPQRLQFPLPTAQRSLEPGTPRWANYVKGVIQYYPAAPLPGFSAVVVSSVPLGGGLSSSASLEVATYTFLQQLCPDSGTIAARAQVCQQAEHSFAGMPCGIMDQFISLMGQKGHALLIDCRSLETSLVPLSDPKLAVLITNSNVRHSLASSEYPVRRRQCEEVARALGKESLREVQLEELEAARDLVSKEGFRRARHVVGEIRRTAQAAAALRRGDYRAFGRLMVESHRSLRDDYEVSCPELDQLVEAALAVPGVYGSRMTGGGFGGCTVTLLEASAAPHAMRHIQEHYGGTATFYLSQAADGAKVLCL
Thyrotropin-releasing hormone receptor (Homo sapiens), sequence (P34981 whole entry, looked up): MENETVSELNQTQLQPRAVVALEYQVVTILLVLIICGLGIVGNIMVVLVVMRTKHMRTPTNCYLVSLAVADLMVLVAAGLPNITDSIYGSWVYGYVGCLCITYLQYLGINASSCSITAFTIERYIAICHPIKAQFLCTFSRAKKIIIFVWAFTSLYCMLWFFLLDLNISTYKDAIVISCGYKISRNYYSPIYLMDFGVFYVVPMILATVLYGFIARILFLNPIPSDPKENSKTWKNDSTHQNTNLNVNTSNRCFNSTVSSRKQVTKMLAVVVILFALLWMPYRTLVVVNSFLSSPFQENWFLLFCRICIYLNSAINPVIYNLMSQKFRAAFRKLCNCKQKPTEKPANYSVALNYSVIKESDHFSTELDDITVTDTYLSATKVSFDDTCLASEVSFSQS

As for `CCCCN=C(N)N=C(N)N`, in [1], the Potency entry was “inactive”.
For the compound `CCCCNc1ccc(C(=O)OCCOCCOCCOCCOCCOCCOCCOCCOCCOC)cc1`, the Potency result in [1] is “inactive”.
Still for that read-out and setting: the same measure for `Cc1cc2c(OCC(CNC(C)(C)C)OC(=O)c3ccccc3)cccc2[nH]1` (stereo unspecified): “inactive”.
As to `COc1ccc2c(c1)c1c3n2CCN(C)C3=NCC1`, the Potency result in test [1] is “inactive”.
Take `CC(=O)Nc1ccc(S(=O)(=O)Nc2ccc([N+](=O)[O-])cc2)cc1`: in [1], the Potency result was “inactive”.
Turning to `CC(=O)O[C@]1(C(C)=O)CC[C@H]2[C@@H]3C=C(Cl)C4=CC(=O)CC[C@]4(C)[C@H]3CC[C@@]21C`, in test [1], the Potency entry was “inactive”.
With `CCCCc1cc2ccccc2c(OCCN(C)C)n1`, the Potency result in [1] is “inactive”.
On the same count and under the same terms, the same measure for `CC(=O)O[C@H]1C[C@@H]2CC[C@@H]3[C@H](CC[C@@]4(C)[C@H]3C[C@H]([N+]3(C)CCCCC3)[C@@H]4OC(C)=O)[C@@]2(C)C[C@@H]1N1CCCCC1`: “inactive”.
Turning to `O=C(O)C1(C(=O)O)CCC1.[NH2-].[NH2-].[Pt+2]`, in test [1], the Potency entry is “inactive”.
On to `Cl/C(=C\n1cncn1)c1ccc(Cl)cc1Cl`, for which the Potency entry in test [1] is “inactive”.
Take `CC(C)=CCOc1ccc(/C=C/C(=O)c2ccc(OCC=C(C)C)cc2OCC(=O)O)cc1`: the Potency in test [1] was 79.4 µM (active).
Consider `CC(=O)OCC1=C(C(=O)O)N2C(=O)[C@@H](NC(=O)CSc3ccncc3)[C@H]2SC1`, for which, in [2], the activation is 0.5% (inactive). Further, the compound was classed as inactive in test [3] and in [4].
Regarding `CC(=O)OC[C@H]1O[C@@H](n2ncc(=O)[nH]c2=O)[C@H](OC(C)=O)[C@@H]1OC(C)=O`, the Potency result in test [1] is “inactive”.
Turning to `C/C=C/C=N/NC(=O)c1ccncc1`, in test [1], the Potency entry was “inactive”.
Same read-out and setting: the same measure for `OCCOCCN1CCN(C2=Nc3ccccc3Sc3ccccc32)CC1`: “inactive”.
In the case of `C[N+]1(CC2COC(c3ccccc3)(C3CCCCC3)O2)CCCCC1` (stereo unspecified), the Potency entry in test [1] was “inactive”.
Take `CN1CCN(c2c(F)cc3c(=O)c(C(=O)O)cn4c3c2SCC4)CC1`: the Potency entry in test [1] was “inactive”.
Still for that read-out and setting: the same measure for `CC(=O)NCCCCCC(=O)O`: “inactive”.
Turning to `CC(C)(C)NC[C@H](O)COc1nsnc1N1CCOCC1`, the compound was classed as inactive in test [5], in [6], in [8], in test [9], in [10] and in [11]. The outcome in [12] and in [13] was inactive. For the same compound, the Potency result in test [7] and in test [1] was “inactive” throughout. The viability change in [7] amounted to 2.77%.
Regarding `N=C(N)N1CCc2ccccc2C1`, in test [1], the Potency entry is “inactive”.
Turning to `NC(N)=NCc1cccc(I)c1`, the result in test [5], in test [6], in test [8], in test [3], in [4] and in test [9] was inactive. For the same compound, the compound was classed as inactive in test [10], in [11], in test [12] and in test [13]. For the same compound, the activation in test [2] is -0.0625% (inactive). For the same compound, in [7], the Potency was 20.6 µM (active). Besides, the viability change in [7] came out at 2.28%.
With `Nc1ccc(S(=O)(=O)NCc2ccccc2)cc1`, the Potency entry in test [1] was “inactive”.
For `Cc1ccc(S(=O)(=O)NC(=O)NC2CCCC2)cc1`, the Potency entry in [1] is “inactive”.
Regarding `CN=C(N)NCCC[C@H](N)C(=O)O`, the result in test [5], in test [6], in test [8], in [9], in [10] and in test [11] was inactive. The call in test [12] and in test [13] was inactive. For the same compound, the Potency entry in [7] and in test [1] was “inactive” in each case. Also, the viability change in test [7] is 2.51%.
In the case of `CCOC(=O)[C@H](CCc1ccccc1)N[C@@H](C)C(=O)N1[C@H](C(=O)O)C[C@H]2CCCC[C@@H]21`, the result in [5], in test [6], in [8], in test [9], in test [10] and in test [11] was inactive. Moreover, the call in test [12] and in test [13] was inactive. Moreover, the Potency result in test [7] and in test [1] was “inactive” in each case. In addition, the viability change in test [7] is -5.88%.
On to `Cc1ccc2c(Br)cc(Br)c(O)c2n1`, for which, in test [1], the Potency entry is “inactive”.
Same read-out and setting: the same measure for `C=CCN1CCc2nc(N)sc2CC1`: “inactive”; for `CN1CCN(CCC(=O)N2c3ccccc3Sc3ccc(C(F)(F)F)cc32)CC1`: “inactive”; for `COc1ccc(-c2cc(C(F)F)nn2-c2ccc(S(N)(=O)=O)cc2)cc1F`: “inactive”.
Regarding `CCCCC(CC)CN1CN(CC(CC)CCCC)CC(C)(N)C1` (stereo unspecified), in test [1], the Potency result was “inactive”.
The same measure, in the same setting: the same measure for `O=C(Nc1cccc(C2=NCCN2)c1)Nc1cccc(C2=NCCN2)c1`: “inactive”.
Consider `CCc1oc2ccccc2c1C(=O)c1cc(I)c(O)c(I)c1`, for which, in test [1], the Potency is 39.8 µM (active).
Consider `NCCNC(=O)c1ccc(Cl)cn1`, for which, in test [1], the Potency result was “inactive”.
For the compound `O=C(O)CCc1nc2ccccc2[nH]1`, in test [1], the Potency result was “inactive”.
On to `O=c1[nH]c(=O)n([C@H]2C[C@H](O)[C@@H](CO)O2)cc1F`, for which, in test [1], the Potency entry was “inactive”.
`CC(=O)Oc1ccc(C)cc1`: the Potency result in [1] was “inactive”.
Still for that read-out and setting: the same measure for `FC(F)(F)C(F)(F)C(F)(F)C(F)(F)C(F)(F)C(F)(F)C(F)(F)C(F)(F)Br`: “inactive”.

The values are drawn from PubChem BioAssay (NCATS).
